HCMV antiviral: qHTS Assay for inhibitors of the human cytomegalovirus (HCMV). HFF cells, HCMV-luciferase reporter, 72 h; active compounds read low. activity change, negative = inhibition, % at 57.5 µM. hit rate 4.5% among 410,000. AID 1259415, 2018; in the data active means activity change below about -60%; inconclusive means no clear call, values can overlap the other calls; inactive means above about -39%
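Cell-based, HFFs, 1000 cells/well, 16 h 37C; cpds in DMSO + HCMV-luc, MOI 1 PFU/cell; 72 h 37C; OneGlo luminescence after 5 min RT; norm. to buffer vs Salinomycin 10uM.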
FMDV antiviral: High Throughput Screening for Foot and Mouth Disease Virus Antivirals; FMDV antiviral cell-based qHTS; Potency, µM (titrated, usually from 57.9 µM), inactives show at the top dose activity change, negative = inhibition, hits mostly inhibitors; hit rate 1.2% among 410,000; AID 1159524, 2015; calls by dose curve; tested in HEK293T cells; further: read-out not given here; potency means the concentration at half of the fitted maximal effect; nearly all actives have a fitted effect of over 45% in size
HCV inhibitor: qHTS Assay for Inhibitors of Hepatitis C Virus (HCV); Potency, µM (highest dose often 41.8 µM), inactives show at the top dose activity change, negative = inhibition, hits mostly inhibitors; Huh7.5.1 HCVcc-Cre infection, luciferase reporter, 44 h; hit rate 3.4% among 340,000; active means well fitted inhibition curve with a large enough effect; inconclusive means small, poorly fitted or top-dose-only effect, or another doubt; inactive means no such curve, though single readings can be large or run the other way; further: potency means the concentration at half of the fitted maximal effect
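Compounds are dispensed onto cells plated 4 h earlier at 1,000 per well, with HCVcc-Cre virus (about 0.5 moi) added next. Following 44 h of culture, luminescent signal is measured for 15 sec after 15 min with substrate at room temperature.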
LASV entry inh: qHTS for Inhibitors of binding or entry into cells for Lassa Virus | Potency, µM (series often up to 37.9 µM), for inactives: at the top dose activity change, negative = inhibition, actives largely listed as inhibitors | Lassa virus pseudotype entry inhibition, cell reporter | hit rate 1.2% among 300,000; calls by dose curve; tested in HEK293 cells; further: potency means the concentration at half of the fitted maximal effect; nearly all actives have a fitted effect of over 50% in size
MARV entry inh: qHTS for inhibitors of binding or entry into cells for Marburg Virus; Marburg virus pseudotyped entry inhibition, cell reporter; Potency, µM (doses to about 37.8 µM), without a hit: top-dose activity change, negative = inhibition, hits mostly inhibitors; hit rate 1.8% among 300,000; calls by dose curve; tested in HEK293 cells; further: potency means the concentration at half of the fitted maximal effect
* marks the source's active call; other numbers are inactive results; ? = inconclusive; · = no result given; + = active, no number; ! = a repeat was not active; [ ] = another dose, or the depositor's remark. Compounds with a hit are over-represented: about 7.9% of the library has one in this group of screens. On the % scale 0 is the no-effect control and ±100 the full control effect.

SMILES	HCMV antiviral	FMDV antiviral	HCV inhibitor	LASV entry inh	MARV entry inh
Cc1ccc(NC(=O)c2ccccc2)cc1	124.8	29.6%	2.2%	?	?
CCc1cc(C)cc(OCCNC(=O)c2cncc(Br)c2)c1	32.1	-25.5%	10µM*	-9.8%	?
O=C1/C(=C/c2cccc(F)c2)Oc2cc(O)ccc21	1.0	9.5%	-18.5%	?	?
CCC(=O)OC1C2CC3=C4CC(=O)OC(c5ccoc5)[C@]4(C)CCC3[C@@](C)(C2=O)C(CC(=O)OC)C1(C)C (stereo partly drawn)	·	-9.8%	·	·	·
C[C@H]1O[C@@H](O[C@H]2[C@@H](O)C[C@H](O[C@H]3[C@@H](O)C[C@H](O[C@H]4CC[C@@]5(C)[C@H](CC[C@@H]6[C@@H]5C[C@@H](O)[C@]5(C)[C@@H](C7=CC(=O)OC7)CC[C@]65O)C4)O[C@@H]3C)O[C@@H]2C)C[C@H](O)[C@@H]1O	-99.7*	?	?	0.146µM*	0.13µM*
COc1ccc(S(=O)(=O)/N=C2\C=C(Nc3ccc(O)cc3)C(=O)c3ccccc32)cc1	-99.0*	7.94µM*	5.62µM*	?	?
ClCCNc1nc2ccc(Cl)cc2[nH]1	100.8	54.6%	-26.2%	?	8.8%
O=C(c1cc(-c2ccncc2)nc2ccccc12)N1CCN(c2ccccc2O)CC1	6.3	-1.3%	-27.3%	·	·
O=C(c1cc(-n2cnnc2)ccc1Cl)N1CCN(c2nc(-c3ccccc3)cs2)CC1	-12.8	?	10µM*	?	?
CCN(CC)c1ccc(NC(=O)C2CCN(S(=O)(=O)c3c(C)noc3/C=C/c3ccccc3F)CC2)c(C)c1	-4.5	2.4%	·	25.3%[46.1 µM]	·
COc1cc(Cl)c(C)cc1NC(=O)Cn1ncc2c3ccccc3n(Cc3ccccc3)c2c1=O	32.1	-0.8%	·	-10.7%[46.1 µM]	-21.1%[46.1 µM]
CCn1c(=O)cc(SCC(=O)N2CCN(c3ccccc3F)CC2)c2ccccc21	136.0	?	14.1µM*	5.7%[46.1 µM]	?
O=C(Nc1ccc(-c2cn3ccsc3n2)cc1)C1COc2ccccc2O1 (stereo not drawn)	-23.3	?	14.1µM*	-23.7%	?
Cc1cc2oc(C(=O)Nc3ccc(S(=O)(=O)N4CCCC(C)C4)cc3)cc(=O)c2cc1Cl (stereo not drawn)	-17.9	0.0%	1.2%	?	11.2µM*
O=C(NC(NC(=S)Nc1ccccc1)C(Cl)(Cl)Cl)c1cccc(Cl)c1 (stereo not drawn)	-78.5*	·	11.2µM*	?	?
Cc1ccc2oc(=O)c3cc(C(=O)NCCCN4CCCCCC4)sc3c2c1	0.0	-7.0%	?	4.5%[46.1 µM]	?
Cc1ccc([C@H]2N[C@]3(CCCN(Cc4ccc(Br)cc4)C3=O)[C@H]3C(=O)N(C)C(=O)[C@@H]23)cc1	21.6	-14.7%	·	·	·
COc1ccc(CCNC(=O)c2c(O)nc3c(C)cccn3c2=O)cc1	3.7	-15.2%	·	·	11.7%[46.1 µM]
CC(=O)n1cc(N(C(=O)CCl)c2ccccc2)c2ccccc21	-97.6*	14.1µM*	1µM*	?	?
Cc1cc(C)n2nc(N)nc2n1	-37.3	-15.6%	38.2%	16.7%	-1.4%
Fc1ccc(-n2cc(-c3ccccc3)[n+]3c2SCC3)cc1	?	-21.9%	-10.7%	1.8%	-19.9%
COc1cc(S(=O)(=O)NCCOC23CC4CC(CC(C4)C2)C3)c(OC)cc1Cl	-63.3*	-23.6%	?	?	?
COC1C(O)C(OC2CC[C@]3(C=O)C4C(OC(C)=O)C[C@@]5(C)C(C6=CC(=O)OC6)CC[C@]5(O)C4CC[C@]3(O)C2)OC(C)C1OC(C)=O (stereo partly drawn)	·	-8.2%	·	·	·
COC(=O)c1ccc(CCc2cc(O)ccc2O)cc1	·	-9.7%	3.98µM*	12.6µM*	?
CC(CCc1ccccc1)NC(=S)NC1CCCCC1 (stereo not drawn)	-39.2	4.1%	?	2.0%	4.1%[46.1 µM]
SMILES	HCMV antiviral	FMDV antiviral	HCV inhibitor	LASV entry inh	MARV entry inh
CCN(CC)S(=O)(=O)c1ccc2[nH]cc(C(=O)NCCCN3CCCCC3C)c(=O)c2c1 (stereo not drawn)	-73.0*	·	-3.8%	-12.8%	8.6%
CCC(=O)NC(=S)Nc1ccc(NC(=O)c2cccc([N+](=O)[O-])c2C)cc1	?	-10.2%	?	11.3%	8.8%
Cn1c(=O)[nH]c(=O)c2c1nc(CN1CCOCC1)n2Cc1ccccc1	43.6	16.3%	16.2%	-6.9%	4.4%
Cc1cc2oc(C(=O)Nc3ccc(S(=O)(=O)Nc4nccs4)cc3)cc(=O)c2cc1Cl	-78.9*	-7.8%	6.3%	·	·
CCOc1cc(C)c(S(=O)(=O)Nc2ccc3cn[nH]c3c2)cc1C	·	·	10µM*	-19.8%	?
O=C(NC1CC1)c1cccc(Nc2ccc(-c3ccc4c(c3)OCCO4)nn2)c1	7.5	?	10µM*	?	?
CN(C)c1c2ccccc2nc2c(F)c(F)c(F)c(F)c12	·	28.2µM*	?	·	·
CCC(=O)N1CCc2cc(S(=O)(=O)CCC(=O)N3CCN(c4ccc(Cl)cc4)CC3)ccc21	-76.6*!	?	10µM*	-7.7%[46.1 µM]	?
c1ccc(-c2cn3nc4c(nc3n2)CCCC4)cc1	39.2	5.62µM*	-6.7%	1.12µM*	1µM*
Cc1cccc(OCC(=O)N/N=C\c2cc3c(cc2[N+](=O)[O-])OCO3)c1C	-23.8	-15.2%	11.2µM*	?	-12.8%
Cc1cc(N)n2ncc(-c3cccc(Br)c3)c2n1	24.7	75.1%	?	?	-7.8%
COc1cc(NC(=O)c2ccc(Cl)cc2Cl)ccc1-c1cc2ccccc2oc1=O	-91.1*	2.8%	-5.5%	?	-28.7%
CCOC(=O)C1=C[C@@H](C(C)(C)C)N(S(=O)(=O)c2ccccc2C)[C@H]1c1ccc(Cl)cc1	-76.7*	?	·	·	·
CSCCC(c1nnnn1C1CCCCC1)N1CCC(n2c(=O)[nH]c3ccccc32)CC1 (stereo not drawn)	-93.2*	?	·	·	·
O=C(Nc1ccc(N2CCOCC2)cc1)c1cnccn1	?	-58.9%	-3.7%	2.24µM*	?
Cc1c(Cc2ccc3c(c2)OCO3)sc(NC(=O)c2cccc3ccccc23)c1C(N)=O	?	-3.1%	?	-9.9%	-34.6%
Cc1cc([N+](=O)[O-])ccc1NC(=O)CN1C2CCC1CC(NC(=O)NC13CC4CC(CC(C4)C1)C3)C2 (stereo not drawn)	?	?	2.51µM*	-20.8%[46.1 µM]	?
Cc1cc2nc(CCN(C(=S)NCC(C)C)C3CCCC3)[nH]c2cc1C	-85.3*	·	?	?	?
Cc1noc(C)c1NC(=O)Nc1cccc2c1O[C@H](CN(C)C(=O)Nc1ccc3c(c1)OCO3)[C@@H](C)CN([C@H](C)CO)C2=O	26.3	-9.0%	9.5%	·	·
O=C(CCl)NCc1cc(-c2ccc(Cl)cc2)no1	-112.8*	?	11.2µM*	?	?
O=C(c1ccc(-c2ccccc2)cc1)c1ccccc1C(=O)N1CCOCC1	3.8	-5.9%	-4.7%	-1.2%	21.5%
CCn1c(NCc2ccccc2NS(=O)(=O)c2ccc(C)cc2)nc2ccccc21	35.2	-1.1%	14.1µM*	?	20.6µM*
O=C(N/N=C/c1ccc[nH]1)c1c[nH]c2ccccc12	-3.6	7.7%	0.891µM*	·	·
Cc1cc(C)cc(OCC(O)CN2CCC(CN3C(=O)c4cccc5cccc(c45)C3=O)CC2)c1 (stereo not drawn)	-101.4*	?	2.24µM*	·	-0.9%
CSCCC(NS(=O)(=O)c1ccc(Cl)cc1)C(=O)O (stereo not drawn)	-8.8	-7.7%	12.0%	6.8%[46.1 µM]	?
CN1c2ccccc2[C@]23CCN(S(=O)(=O)C(F)(F)F)C2=Cc2ccccc2[C@H]13	4.5	·	·	·	·
c1ccc(OCCCCN2CCCCC2)cc1	7.3	-5.9%	-23.3%	?	19.4%

Compound activity deposited in PubChem by National Center for Advancing Translational Sciences (NCATS).
